Test results published in PubChem BioAssay (EPA / NIEHS).
The source made the active and inactive calls. How the source made its calls: active means hit-call score of the fitted dose curve at least 0.9, where 1 is the maximum; inactive means score below 0.9.

Tests used:
[1] = CEETOX_H295R_PROG: CeeTox H295R High-throughput Steroidogenesis Assay for Progesterone (PROG) (AID 2283442); conditions: actives raise or lower the signal;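 on AC50: human H295R adrenal cells primed with 10 µM forskolin before dosing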
In short: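 Measured analyte is progesterone secreted by H295R cells at 48 h of chemical treatment, following 10 uM forskolin priming. Quantitation used HPLC-MS/MS against a 7-point standard curve; cytotoxicity was checked by MTT absorbance.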

[2] = read-out: Fatty acid synthase (Homo sapiens) (UniProt P49327); experiment: LTEA_HepaRG_FASN: Life Technologies and Expression Analysis (LTEA) Assay for Fatty Acid Synthase (FASN) using HepaRG (AID 2283448); conditions: mRNA level, 48 h; actives raise or lower the signal;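 on AC50: differentiated human HepaRG liver cells in serum-free induction medium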
In short: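 Cells were plated, cultured 48 h, switched to serum-free induction medium, then dosed in duplicate (max 100 uM, half-log dilutions, 0.5% DMSO) for 48 h. RNA was then isolated and FASN quantified by qRT-PCR.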

[3] = read-out: Cyclin D2 (CCND2), CCND2 (gene 894); experiment: LTEA_HepaRG_CCND2: Life Technologies and Expression Analysis (LTEA) Assay for Cyclin D2 (CCND2) using HepaRG (AID 2283449); conditions: mRNA level, 48 h; actives raise or lower the signal
In short: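 CCND2 transcript levels, quantified by qRT-PCR and normalised to three housekeeping genes, were fitted bidirectionally against 0.5% DMSO. HepaRG cultures were dosed 48 h in duplicate with an 8-point half-log series up to 100 uM.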

[4] = read-out: Cyclin Dependent Kinase Inhibitor 1A (CDKN1A), CDKN1A (gene 1026); experiment: LTEA_HepaRG_CDKN1A: Life Technologies and Expression Analysis (LTEA) Assay for Cyclin Dependent Kinase Inhibitor 1A (CDKN1A) using HepaRG (AID 2283450); conditions: mRNA level, 48 h; actives raise or lower the signal
In short: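 Gain or loss of CDKN1A transcript is scored by bidirectional fitting against 0.5% DMSO vehicle. Human HepaRG cultures receive chemicals for 48 h across an 8-point series peaking at 100 uM; expression comes from qRT-PCR.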

[5] = read-out: Cyclin D1 (CCND1), CCND1 (gene 595); experiment: LTEA_HepaRG_CCND1: Life Technologies and Expression Analysis (LTEA) Assay for Cyclin D1 (CCND1) using HepaRG (AID 2283451); conditions: mRNA level, 48 h; actives raise or lower the signal;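 on AC50: differentiated human HepaRG liver cells in serum-free induction medium; TaqMan qRT-PCR transcript level normalised to ACTB GAPDH and POLR2A housekeeping genes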
In short: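 Expression change is measured by qRT-PCR in HepaRG cells after 48 h treatment across eight concentrations topping at 100 uM, with duplicate wells and DMSO (0.5%) serving as baseline for bidirectional fitting.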

[6] = read-out: catalase (CAT), CAT (gene 847); experiment: LTEA_HepaRG_CAT: Life Technologies and Expression Analysis (LTEA) Assay for catalase (CAT) using HepaRG (AID 2283452); conditions: mRNA level, 48 h; actives raise or lower the signal;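 on AC50: TaqMan qRT-PCR signal normalized to ACTB GAPDH and POLR2A housekeeping genes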
In short: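 Expression of CAT was quantified by TaqMan qRT-PCR with ACTB/GAPDH/POLR2A normalization after 48 h chemical exposure of HepaRG. Eight-point half-log series, top 100 uM, in 0.5% DMSO; gain or loss fitted against vehicle.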

[7] = read-out: Cytochrome P450 (CYP1A1), CYP1A1 (gene 1543); experiment: LTEA_HepaRG_CYP1A1: Life Technologies and Expression Analysis (LTEA) Assay for Cytochrome P450 (CYP1A1) using HepaRG (AID 2283454); conditions: mRNA level, 48 h; actives raise or lower the signal
In short: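 Using HepaRG cultures with 0.5% DMSO as vehicle, eight-concentration exposures (max 100 uM) lasted 48 h. Transcript levels were measured by TaqMan qRT-PCR and normalized to ACTB, GAPDH and POLR2A.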

[8] = read-out: CFLAR gene, CFLAR (gene 8837); experiment: LTEA_HepaRG_CFLAR: Life Technologies and Expression Analysis (LTEA) Assay for CFLAR gene using HepaRG (AID 2283455); conditions: mRNA level, 48 h; actives raise or lower the signal
In short: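 Transcript level by qRT-PCR (normalized to ACTB, GAPDH and POLR2A) after 48 h chemical exposure of HepaRG cells, top concentration 100 uM with half-log steps, 0.5% DMSO vehicle, duplicates; fitted bidirectionally against DMSO baseline.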

[9] = read-out: Forkhead box O1 (FOXO1), FOXO1 (gene 2308); experiment: LTEA_HepaRG_FOXO1: Life Technologies and Expression Analysis (LTEA) Assay for Forkhead box O1 (FOXO1) using HepaRG (AID 2283456); conditions: mRNA level, 48 h; actives raise or lower the signal
In short: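 FOXO1 transcript quantified by qRT-PCR after 48 h chemical exposure (top 100 uM, half-log steps, 0.5% DMSO) of HepaRG cells, housekeeping-normalized (ACTB/GAPDH/POLR2A). Changes fitted in both directions relative to vehicle.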

[10] = read-out: growth arrest and DNA damage 45 (GADD45A), GADD45A (gene 1647); experiment: LTEA_HepaRG_GADD45A: Life Technologies and Expression Analysis (LTEA) Assay for growth arrest and DNA damage 45 (GADD45A) using HepaRG (AID 2283458); conditions: mRNA level, 48 h; actives raise or lower the signal
In short: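 Transcript induction or loss, quantified by TaqMan qRT-PCR against three housekeeping genes, is the read-out. HepaRG cells received chemicals for 48 h across eight half-log concentrations from 100 uM in 0.5% DMSO; gain and loss fitted relative to DMSO.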

[11] = read-out: Forkhead box O3 (FOXO3), FOXO3 (gene 2309); experiment: LTEA_HepaRG_FOXO3: Life Technologies and Expression Analysis (LTEA) Assay for Forkhead box O3 (FOXO3) using HepaRG (AID 2283459); conditions: mRNA level, 48 h; actives raise or lower the signal
In short: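 FOXO3 transcript measured by qRT-PCR (normalized to ACTB, GAPDH, POLR2A) after 48 h exposure of HepaRG cells in serum-free induction medium. Duplicates, eight half-log concentrations up to 100 uM, 0.5% DMSO; gain or loss fitted against DMSO.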

[12] = read-out: ABC Transporter (ABCB1), ABCB1 (gene 5243); experiment: LTEA_HepaRG_ABCB1: Life Technologies and Expression Analysis (LTEA) Assay for ABC Transporter (ABCB1) using HepaRG (AID 2283460); conditions: mRNA level, 48 h; actives raise or lower the signal
In short: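 ABCB1 transcript level measured by TaqMan qRT-PCR against three housekeeping genes after 48 h chemical exposure of differentiated HepaRG cells. Top concentration 100 uM, half-log steps, eight points, 0.5% DMSO vehicle; bidirectional fit relative to DMSO.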

[13] = read-out: ABC Transporter (ABCC3), ABCC3 (gene 8714); experiment: LTEA_HepaRG_ABCC3: Life Technologies and Expression Analysis (LTEA) Assay for ABC Transporter (ABCC3) using HepaRG (AID 2283462); conditions: mRNA level, 48 h; actives raise or lower the signal
In short: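 Transcriptional change of ABCC3 in HepaRG after 48 h treatment, determined by qRT-PCR normalized to endogenous controls. Concentrations spanned eight half-log steps to 100 uM in 0.5% DMSO.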

[14] = read-out: ABC Transporter (ABCB11), ABCB11 (gene 8647); experiment: LTEA_HepaRG_ABCB11: Life Technologies and Expression Analysis (LTEA) Assay for ABC Transporter (ABCB11) using HepaRG (AID 2283463); conditions: mRNA level, 48 h; actives raise or lower the signal
In short: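 ABCB11 transcript levels quantified by TaqMan qRT-PCR against three housekeeping genes after 48 h chemical exposure of HepaRG cultures. Concentrations up to 100 uM in half-log steps, 0.5% DMSO vehicle; both induction and suppression scored.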

[15] = read-out: Tumor necrosis factor receptor superfamily member 6 (Homo sapiens) (UniProt P25445); experiment: LTEA_HepaRG_FAS: Life Technologies and Expression Analysis (LTEA) Assay for Fas cell surface death receptor (FAS) using HepaRG (AID 2283447); conditions: mRNA level, 48 h; actives raise or lower the signal
In short: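 FAS transcript level was measured by TaqMan qRT-PCR against three housekeeping genes after 48 h chemical exposure. Cells were HepaRG, 0.5% DMSO vehicle, with a top concentration of 100 uM and half-log dilutions over eight points, in duplicate.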

[16] = read-out: flavin-containing dimethylaniline monooxygenases 3 (FMO3), FMO3 (gene 2328); experiment: LTEA_HepaRG_FMO3: Life Technologies and Expression Analysis (LTEA) Assay for flavin-containing dimethylaniline monooxygenases 3 (FMO3) using HepaRG (AID 2283453); conditions: mRNA level, 48 h; actives raise or lower the signal;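 on AC50: differentiated human HepaRG liver cells in serum-free induction medium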
In short: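 FMO3 transcript quantified by TaqMan qRT-PCR against three housekeeping genes after 48 h chemical exposure of HepaRG cells. Eight-point half-log series, top 100 uM, 0.5% DMSO vehicle; phenobarbital 1mM induction control; up- or down-regulation fitted.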

[17] = read-out: growth arrest and DNA damage 45 (GADD45B), GADD45B (gene 4616); experiment: LTEA_HepaRG_GADD45B: Life Technologies and Expression Analysis (LTEA) Assay for growth arrest and DNA damage 45 (GADD45B) using HepaRG (AID 2283461); conditions: mRNA level, 48 h; actives raise or lower the signal
In short: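 Human HepaRG monolayers receive chemicals for 48 h at eight half-log concentrations, highest 100 uM, in 0.5% DMSO. Expression is measured by TaqMan qRT-PCR and normalized to ACTB, GAPDH and POLR2A.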

[18] = CEETOX_H295R_ESTRADIOL: CeeTox H295R High-throughput Steroidogenesis Assay for Estradiol (AID 2283440); conditions: actives raise or lower the signal;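 further: estradiol secreted into medium quantified by LC-MS/MS after dansyl derivatisation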
In short: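 Readout is estradiol in conditioned medium, quantified by reverse-phase HPLC-MS/MS against a 7-point standard curve. Cells: H295R, forskolin-stimulated, then dosed 48 h in 0.1% DMSO; activity fitted in both directions relative to DMSO.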

[19] = CEETOX_H295R_ESTRONE: CeeTox H295R High-throughput Steroidogenesis Assay for Estrone (AID 2283441); conditions: actives raise or lower the signal
In short: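 Estrone secreted into medium quantified by LC-MS/MS after dansyl chloride derivatization, following 48 h chemical exposure (0.1% DMSO final) of forskolin-prestimulated (10 uM, 48 h) H295R cells; gain or loss fitted against DMSO; MTT viability in same wells.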

Measured: AC50

Chain of Fatty acid synthase (Homo sapiens) (P49327 whole entry, looked up): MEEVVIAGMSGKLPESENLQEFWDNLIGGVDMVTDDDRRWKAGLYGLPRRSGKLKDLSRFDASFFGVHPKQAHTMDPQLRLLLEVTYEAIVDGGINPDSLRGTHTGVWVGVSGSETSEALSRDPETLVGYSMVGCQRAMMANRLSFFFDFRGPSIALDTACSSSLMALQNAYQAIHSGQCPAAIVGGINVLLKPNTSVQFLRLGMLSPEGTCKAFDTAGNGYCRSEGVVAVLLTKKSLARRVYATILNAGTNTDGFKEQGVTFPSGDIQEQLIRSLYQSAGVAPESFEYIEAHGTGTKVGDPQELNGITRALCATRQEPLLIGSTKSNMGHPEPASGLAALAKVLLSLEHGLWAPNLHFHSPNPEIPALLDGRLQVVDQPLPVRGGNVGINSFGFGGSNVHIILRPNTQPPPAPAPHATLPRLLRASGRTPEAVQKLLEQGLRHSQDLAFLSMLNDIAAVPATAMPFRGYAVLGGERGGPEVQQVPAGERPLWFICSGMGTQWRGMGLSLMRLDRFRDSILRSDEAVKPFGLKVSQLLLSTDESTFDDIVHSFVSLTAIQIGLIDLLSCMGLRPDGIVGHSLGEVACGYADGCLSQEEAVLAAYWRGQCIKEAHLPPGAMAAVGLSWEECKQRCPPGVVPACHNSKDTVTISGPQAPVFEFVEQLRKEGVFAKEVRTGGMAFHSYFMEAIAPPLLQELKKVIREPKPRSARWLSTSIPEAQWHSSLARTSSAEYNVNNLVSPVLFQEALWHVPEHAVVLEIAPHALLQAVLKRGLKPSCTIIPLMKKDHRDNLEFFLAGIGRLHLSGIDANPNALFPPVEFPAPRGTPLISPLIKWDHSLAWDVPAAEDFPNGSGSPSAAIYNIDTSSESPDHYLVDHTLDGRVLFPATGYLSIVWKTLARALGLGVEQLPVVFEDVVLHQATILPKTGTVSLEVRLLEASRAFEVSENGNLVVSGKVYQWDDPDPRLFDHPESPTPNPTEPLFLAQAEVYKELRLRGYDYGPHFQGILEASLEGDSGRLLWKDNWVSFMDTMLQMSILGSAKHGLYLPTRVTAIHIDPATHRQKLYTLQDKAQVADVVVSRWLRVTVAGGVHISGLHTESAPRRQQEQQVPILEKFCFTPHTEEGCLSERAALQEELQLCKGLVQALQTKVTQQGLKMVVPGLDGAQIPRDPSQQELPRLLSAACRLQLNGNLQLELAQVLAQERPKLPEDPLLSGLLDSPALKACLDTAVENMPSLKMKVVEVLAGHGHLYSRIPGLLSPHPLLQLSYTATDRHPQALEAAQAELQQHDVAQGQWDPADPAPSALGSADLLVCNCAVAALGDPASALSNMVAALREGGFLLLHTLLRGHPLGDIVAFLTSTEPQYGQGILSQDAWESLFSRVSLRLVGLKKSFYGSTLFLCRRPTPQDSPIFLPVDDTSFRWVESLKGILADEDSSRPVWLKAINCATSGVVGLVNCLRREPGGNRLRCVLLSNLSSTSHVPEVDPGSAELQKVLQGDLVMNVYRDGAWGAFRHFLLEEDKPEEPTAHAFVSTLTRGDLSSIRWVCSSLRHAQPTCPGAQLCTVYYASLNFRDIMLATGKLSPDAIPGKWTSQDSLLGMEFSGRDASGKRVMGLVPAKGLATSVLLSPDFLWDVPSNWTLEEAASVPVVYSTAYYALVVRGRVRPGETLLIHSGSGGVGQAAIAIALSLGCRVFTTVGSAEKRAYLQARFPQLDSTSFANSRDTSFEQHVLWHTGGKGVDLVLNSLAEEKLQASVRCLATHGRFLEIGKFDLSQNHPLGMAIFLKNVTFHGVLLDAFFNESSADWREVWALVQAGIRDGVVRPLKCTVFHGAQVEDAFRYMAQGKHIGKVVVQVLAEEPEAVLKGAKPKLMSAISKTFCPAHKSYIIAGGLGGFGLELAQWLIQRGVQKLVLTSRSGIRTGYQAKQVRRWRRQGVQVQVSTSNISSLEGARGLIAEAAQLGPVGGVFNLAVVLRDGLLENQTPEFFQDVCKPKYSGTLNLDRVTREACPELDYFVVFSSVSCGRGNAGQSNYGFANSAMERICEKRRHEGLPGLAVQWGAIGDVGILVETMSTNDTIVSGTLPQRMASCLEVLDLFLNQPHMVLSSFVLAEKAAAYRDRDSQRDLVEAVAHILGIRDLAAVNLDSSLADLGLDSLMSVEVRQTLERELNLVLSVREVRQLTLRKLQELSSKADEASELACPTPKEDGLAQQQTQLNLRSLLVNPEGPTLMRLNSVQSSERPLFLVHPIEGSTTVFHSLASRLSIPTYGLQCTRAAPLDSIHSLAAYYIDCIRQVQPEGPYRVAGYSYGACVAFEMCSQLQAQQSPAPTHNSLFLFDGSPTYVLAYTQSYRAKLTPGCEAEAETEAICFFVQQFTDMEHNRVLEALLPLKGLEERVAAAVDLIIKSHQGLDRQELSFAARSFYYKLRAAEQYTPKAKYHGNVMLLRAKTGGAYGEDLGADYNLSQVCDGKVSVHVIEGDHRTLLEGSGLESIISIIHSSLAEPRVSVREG

CCCCCCCCCCCC[N+](C)(C)C
inactive: [1] | [3] | [8] | [9] | [11] | [12] | [13]
active: [2] 80.9 µM | [4] 82 µM | [5] 82.7 µM | [6] 75.4 µM | [7] 67.8 µM | [10] 74.9 µM | [14] 73.9 µM

Cc1oc2c(NC(=O)c3c(Cl)cccc3Cl)cccc2c1C(C)(C)O
inactive: [1] | [15] | [5] | [8] | [9] | [10] | [11]
active: [2] 31.2 µM | [6] 29.3 µM | [16] 37.2 µM | [7] 8.74 µM | [12] 80.5 µM | [17] 75.6 µM | [13] 16.1 µM | [14] 23.8 µM

CC(C)(C)c1cc(/C=C2\SC(N)=NC2=O)cc(C(C)(C)C)c1O
active: [1] 0.897 µM | [2] 12.2 µM | [5] 39.3 µM | [6] 16.5 µM | [8] 27.5 µM | [13] 50 µM | [14] 24.6 µM
inactive: [18] | [19] | [15] | [3] | [7] | [9] | [10] | [11] | [12]

O=c1[nH]sc2ccccc12
active: [7] 64.5 µM
inactive: [2] | [5] | [6] | [8] | [9] | [10] | [11] | [12] | [17] | [13] | [14]

Cc1cn([C@H]2C[C@H](N=[N+]=[N-])[C@@H](CO)O2)c(=O)[nH]c1=O
inactive: [2] | [5] | [6] | [16] | [7] | [8] | [9] | [10] | [11] | [12] | [13] | [14]

CCCOC(=O)c1cc(O)c(O)c(O)c1
active: [7] 10.1 µM | [12] 4.06 µM
inactive: [2] | [3] | [5] | [6] | [8] | [9] | [10] | [11] | [13] | [14]

O=C=NCCCCCCN=C=O
inactive: [2] | [3] | [4] | [5] | [6] | [8] | [9] | [10] | [11] | [12] | [13] | [14]
active: [7] 80.1 µM

O=C1O[C@H]([C@@H](O)CO)C(O)=C1O
inactive: [2] | [3] | [5] | [6] | [16] | [8] | [9] | [10] | [11] | [12] | [17] | [13] | [14]
active: [7] 61.8 µM
